Inconclusive results are not listed. Entries that show only a call come without a potency. Calls of active or inactive are those of the source. The call rests on the fitted dose curve.
The compounds below were run against Atrial natriuretic peptide receptor 1 (Homo sapiens) (UniProt P16066) (assay: Natriuretic polypeptide receptor (hNpr1) antagonism - Pilot CMLD screen (AID 1347052)). Settings: HEK293 hNpr1 GloSensor cGMP luminescence, ANP-stimulated; series mostly up to 9.22 µM.
Experimental: In order to identify small molecular compounds that inhibit the hNpr1 receptor we developed a high-throughput assay to measure inhibition of the guanylate cyclase activity of the receptor. cGMP production was measured using a circular permutated Firefly luciferase (FLuc) enzyme functionally linked to the cGMP binding domain of human phosphodiesterase 5 (GloSensor technology pGS-40F, (Fan, F. et al. 2008). The cGMP-sensor was expressed in human embryonic kidney 293 (HEK-293) cells and FLuc activity was measured after stimulation with hNrp agonist peptide. hNrp agonists activates the receptor's associated guanylyl cyclase (GC) domain producing cGMP which then binds to the GloSensor resulting in FLuc activation, the enzymatic activity of which can be measured as bioluminescence with addition of luciferin substrate.
This assay was initially piloted by testing with a small library of specialty compounds.
PROTOCOL TABLES (as described by Inglese J, Shamu CE and Guy RK. 2007)
SEQUENCE No. (e.g., 1, 2, 3, etc.); […] (e.g., Cells, Incubation, Reagent, etc.); VALUE and DESCRIPTION.
1. Cells. Seed 1500 HEK293 cGMP-sensor cells expressing hNpr1 per well in 4uL into Greiner 1536-well white/solid bottom high base, tissue culture-treated plates.
2. Incubation. Incubate plated cells at 37C in 5% CO2, 95% RH overnight.
3. Reagent. Add 1uL per well GloSensor reagent from Promega (2% final concentration) or CO2 independent media vehicle control to respective columns of Greiner 1536-well plates.
4. Incubation. Incubate plated cells at room temperature for 2 h, protect from light.
5. Compounds. Library compounds and A-71915 control added at 23 nL per well, transferred by Pin Tool.
6. Incubation. Incubate plated cells for 30 min. at room temperature, protect from light.
7. Detector. GloSensor baseline pre-read luminescence measured using CCD-based camera (Viewlux).
8. Compound. Add 1uL of hNppA peptide to 0.1 nM final concentration to stimulate hNpr1 or CO2 independent media as vehicle control.
9. Incubation. Incubate treated cells at room temperature for 20 min., protect from light.
10. Detector. GloSensor post-hNppA luminescence measured using CCD-based camera (Viewlux).
NOTES (numbers refer to Sequence numbers above)
1. HEK293 cells expressing hNpr1 and GIP/pGS-40F grown to 85-95% confluence (48-72 h) in T175 culture flasks (CO2 independent media supplemented with 10% FBS, 1% Pen/Strep antibiotics and 1 ug/mL puromycin). Trypsinize and harvest cells from T175 culture flasks and filter through 40 um cell strainer. Cells counted with Invitrogen Countess (30,000,000 - 50,000,000 cells/flask). Cells diluted to a final concentration of 375 cells/uL in CO2 independent media and a Millipore multidrop used to dispense 1500 cells per well (4uL/well) into 13 1536-well Greiner White/Solid bottom, high base tissue-culture treated (TC) plates and one Aurora 1536-well Black/Clear bottom, low base, TC plate (for visual inspection of cell health throughout the duration of the assay).
2. Cells incubated overnight at ambient temperature, 24 h. at 37C in 95% RH incubator protected from light, covered with metal lid with gas-exchange holes.
3. Prepare GloSensor Reagent (Promega): Reconstitute GloSensor luciferase substrate by adding 8.2mL Hepes buffer to 250mg substrate, mix well, protect from light and stored at -80C. Prepare a fresh 12% GloSensor solution in CO2 independent supplemented plating media (see above). Mix well and store at ambient temperature, protected from light. 1uL 12% GloSensor Luciferase Reagent added (2% final concentration) to respective columns of 13 x 1536-well Greiner plate with BioRaptr, 1uL CO2 independent plating media added to respective columns as vehicle control with BioRaptr.
4. Cells incubated for 2 h. at ambient temperature, protected from light with metal lid with gas-exchange holes.
5. A-71915 stock solution prepared (10 mM in DMSO). […]
Potency means the concentration at half of the fitted maximal effect.

Sequence of Atrial natriuretic peptide receptor 1 (Homo sapiens) (P16066 whole entry, looked up, the tested form may be a part): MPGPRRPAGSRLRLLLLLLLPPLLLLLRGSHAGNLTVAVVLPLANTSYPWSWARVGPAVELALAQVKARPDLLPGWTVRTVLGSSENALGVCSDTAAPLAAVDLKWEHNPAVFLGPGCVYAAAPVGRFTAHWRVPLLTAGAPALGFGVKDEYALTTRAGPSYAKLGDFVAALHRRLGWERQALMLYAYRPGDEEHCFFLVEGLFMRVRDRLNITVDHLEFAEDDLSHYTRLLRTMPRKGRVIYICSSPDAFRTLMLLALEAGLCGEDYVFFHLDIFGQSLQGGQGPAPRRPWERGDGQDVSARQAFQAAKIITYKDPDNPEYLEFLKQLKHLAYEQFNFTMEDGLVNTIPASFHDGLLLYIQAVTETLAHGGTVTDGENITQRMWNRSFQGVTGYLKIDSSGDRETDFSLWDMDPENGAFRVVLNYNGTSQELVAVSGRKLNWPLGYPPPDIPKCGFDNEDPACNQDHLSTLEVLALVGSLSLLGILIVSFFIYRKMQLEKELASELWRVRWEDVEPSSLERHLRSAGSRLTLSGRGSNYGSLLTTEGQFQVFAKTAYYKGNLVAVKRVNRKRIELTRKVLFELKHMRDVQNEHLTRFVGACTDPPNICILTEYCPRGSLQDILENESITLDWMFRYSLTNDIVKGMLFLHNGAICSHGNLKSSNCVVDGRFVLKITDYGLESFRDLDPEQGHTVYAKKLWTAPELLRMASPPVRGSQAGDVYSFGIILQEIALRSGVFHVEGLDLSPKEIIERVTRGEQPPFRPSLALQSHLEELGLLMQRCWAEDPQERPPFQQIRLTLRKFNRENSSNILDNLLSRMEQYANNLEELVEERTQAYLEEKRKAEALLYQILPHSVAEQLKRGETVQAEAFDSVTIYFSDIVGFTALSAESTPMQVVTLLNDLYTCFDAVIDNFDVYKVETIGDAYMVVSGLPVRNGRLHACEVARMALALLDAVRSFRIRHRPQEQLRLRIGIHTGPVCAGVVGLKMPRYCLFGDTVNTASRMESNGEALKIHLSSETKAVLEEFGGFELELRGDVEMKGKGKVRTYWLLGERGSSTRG

Row | Structure (SMILES) | Potency
1 | CCCCCCCc1cc2ccccc2c(=O)o1 | inactive
2 | COC(=O)CCCC1=CC2=C(c3ccccc3)C(=O)C(C)(OC(=O)C3CCCC3)C(=O)C2=CN1Cc1ccc(OC)cc1 (stereo not given) | inactive
3 | CC(C)=CCCC(C)=CCON=C1C[C@@H](O)[C@@H](O)[C@@H]2[C@H]3C(=O)N(Cc4ccc5c(c4)OCO5)C(=O)[C@@H]3CC[C@H]12 | inactive
4 | COC1=C(C(=O)c2ccccc2)C(=O)[C@@]2(CC=C(C)C)C[C@H](C(=O)OCC(F)(F)F)C(C)(C)[C@@]1(CC=C(C)C)C2=O | inactive
5 | CCC=CCCC(OC(=O)c1ccc(Br)cc1)C1=CCCCC1=O (stereo not given) | inactive
6 | COC(=O)[C@H]1[C@H](C)[C@@]2(O)c3ccccc3N(C)[C@@]1(C)[C@H]2O | inactive
7 | O=C1OC2(CCCCC2)CC2=C1[C@H]1O[C@](CCCCN3C(=O)c4ccccc4C3=O)(Cc3ccccc31)O2 | inactive
8 | COC1=CC2C(=O)C(C1=O)[C@H](c1ccccc1)[C@H]2C (stereo not given in full) | inactive
9 | C[C@H]1[C@@H]2O[C@H]2CCO[C@H]1c1cccc(Br)c1 | inactive
10 | C=CCOC(=O)C(C(C)=O)[C@@H](NC(=O)OC)c1cccc(F)c1 (stereo not given in full) | inactive
11 | COc1cccc(CO[C@H]2C=C[C@@H](c3ccccc3)O[C@H]2CN=[N+]=[N-])c1 | inactive
12 | COc1ccc(OC[C@H]2CN3[C@H](c4ccc(Br)cc4)[C@H](C)CC[C@H]3C(=O)O2)cc1 | inactive
13 | C=CCN1C(=O)[C@]2(OCCC=C[C@H]2C)c2ccccc21 | inactive
14 | CCOC(=O)[C@@]1([C@@H](NC(=O)OC)c2ccco2)CCCC1=O | inactive
15 | CC(C)(C)c1ccc(O[C@@H]2[C@H](O)CO[C@H]2C=CC#Cc2ccccc2)cc1 | inactive
16 | C=CCCCC=C(C)[C@H](OCc1ccc(OC)cc1)[C@H](CCC=C(C)C(N)=O)OC | inactive
17 | COc1cc2c(c(OC)c1OC)CC(c1ccccc1)=C(c1ccccc1)CC2NC(=O)C(F)(F)F (stereo not given) | inactive
18 | COC(=O)c1cc(C(=O)OC)n2ccc3cc(OC)c(OC)cc3c12 | 531 nM (active)
19 | COC(=O)N[C@H](CC(C)=O)c1cccc(F)c1 | inactive
20 | COc1ccc([C@]23Cc4ccccc4[C@H](O2)C2=C(CCCC2=O)O3)cc1 | inactive

Row | Structure (SMILES) | Potency
21 | COC(=O)CC=C[C@@H](C)[C@H](OC)c1cc(OC)ccc1Br | inactive
22 | COC(=O)CC1c2ccccc2C(Cc2ccc(OC)cc2)=C(C)N1C(=O)OC (stereo not given) | inactive
23 | COC(=O)C1=C[C@@]2(c3ccc(F)cc3[C@@H](OC)[C@@H]2C)[C@@H]2C=C[C@H]1C2 | inactive
24 | COC(=O)C1=C(C(=O)OC)[C@@H]2Nc3ccccc3[C@@]23C[C@@H](C(=O)OC)N(C(=O)Nc2ccccc2F)C3=N1 | inactive
25 | CCOC(=O)NN=C1C[C@@H](O)[C@@H](O)[C@@H]2[C@H]3C(=O)N(C[C@@H]4CCCO4)C(=O)[C@@H]3CC[C@H]12 | inactive
26 | CC(=O)C1=C(C)N(CC#C[Si](C)(C)C)C(=O)N(C(C)=O)C1c1ccccc1 (stereo not given) | inactive
27 | COc1cc2c(c(OC)c1OC)[C@@]1(c3ccccc3)CCCC[C@H]1[C@@H]2NC(=O)C(F)(F)F | inactive
28 | CC1(OC(=O)c2cccs2)C(=O)C=C2C=C3CCCN3C=C2C1=O (stereo not given) | inactive
29 | CNc1ccccc1C(=O)OCC(C)=O | inactive
30 | C=CC[C@@H]1C=C[C@H](ON=C(C)CCN2CCCc3nc(C)c(C)cc32)[C@H](CO)O1 | inactive
31 | COC(=O)N1C(C)=Cc2ccccc2C1CC(C)=CC(C)=O (stereo not given) | inactive
32 | CC(CCN1CCCc2nc(C)c(C)cc21)=NO[C@@H](C)CN1CCCCc2nc(C)c(C)cc21 | inactive
33 | COC(=O)C1=C(C)N(Cc2ccco2)C(=O)NC1c1ccco1 (stereo not given) | inactive
34 | CC(CCC(=O)OC[C@H]1O[C@H](C#Cc2ccccc2)C=C[C@H]1Oc1ccc(C)cc1)=NOC[C@@H](O)COCc1ccco1 | inactive
35 | COC(=O)c1ccc(CN2C(=O)[C@@]3(CC(C)=C[C@@H](COc4ccccc4)O3)c3ccccc32)cc1 | inactive
36 | Cc1noc(C)c1S(=O)(=O)N1CCc2nc(COc3ccccc3)c3c(c2C1)CO[C@@H](C)C3 | inactive
37 | C=CCOC(=O)NC(c1ccc(F)c(F)c1)C(C(=O)CCl)C(=O)OC (stereo not given) | inactive
38 | COC(=O)C1=C(C)N(Cc2ccccc2)C(=NCC2CC2)NC1c1cccc(C(F)(F)F)c1 (stereo not given) | inactive
39 | CCCNC(=O)OC[C@H]1O[C@H](CCON=C(C)CCC(=O)OC[C@H]2O[C@H](C#Cc3ccccc3)C=C[C@H]2Oc2ccc(C)cc2)C=C[C@H]1Oc1ccc(OC)cc1 | inactive
40 | CCOC(=O)C1=C(CCl)NC(=O)N(C(C)=O)C1c1ccccc1 (stereo not given) | inactive

Reference: PubChem BioAssay (NCATS)
